For orientation: viability means the share of living cells, or the viability signal relative to a control. A word on the inhibition: it is the drop in the measured response relative to a control, in per cent.

Activity calls are given as the source filed them.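 The calls were made as follows, unless noted: active = thallium flux through the channel raised or lowered by more than 3 SD from vehicle-only wells, actives on both sides; inactive = the rest.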

The nature of experiment [1]: P. berghei load reduction in hepatocytes – cell-based, HepG2, luciferase luminescence, HepG2 viability, primary screen (AID 624349; in the data active = parasite load remaining mostly below about 12%, no sharp cut-off; inactive = mostly above about 10%;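 also: 100% = mean of DMSO negative control wells on the same plate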). As to conditions: P. berghei liver stage in HepG2, luciferase luminescence, concentration not given here; parasite load remaining: stronger effect = lower value; viability: measured here: HepG2 viability without parasites.
Experiment [2] is described as follows: signal quenchers or enhancers, Cy5 substrate/SSB – biochemical, NIH Clinical Collection, E. coli SSB, artefact control for HCV NS3 helicase inhibitor project (AID 743268; call rule not given here). As to conditions: Cy5-oligo bound E. coli SSB, fluorescence interference.
In experiment [3] the test system is Hepatitis C virus NS3 helicase. The experiment is described as follows: blockers of NS3h binding to DNA – biochemical, fluorescence polarization, NIH Clinical Collection, primary screen (AID 743270; call rule not given here). Particulars: NS3 helicase binding to Cy5-dT15 DNA, stronger effect = higher value, concentration not given here. (Fluorescence polarisation rises when a labelled molecule tumbles more slowly, as on binding a larger partner.)

Experiment [4] concerns the target Single-stranded DNA-binding protein (Escherichia coli (strain K12)) (UniProt P0AGE0). The experiment is described as follows: SSB-ssDNA binding inhibitors – biochemical, fluorescence polarization, NIH Clinical Collection, counter-screen for HCV NS3 helicase inhibitor project (AID 743271; in the data active = inhibition above about 28%). Particulars: E. coli SSB-DNA binding, stronger effect = higher value, concentration not given here.

Experiment [5] can be described thus: compounds distorting NS3 helicase fluorescence signal – biochemical, NIH Clinical Collection, artefact control for HCV NS3 helicase inhibitor project (AID 743272; call rule not given here;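 also: HCV NS3 helicase with a Cy5 labelled single stranded DNA probe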). Particulars: fluorescence interference counterscreen, HCV NS3 helicase assay; stronger effect = lower value. (Counterscreens check selectivity or assay interference.)
Experiment [6] can be described thus: viability loss with induced miR-34 in A549 – imaging, A549 dox-inducible miR-34, nuclei and caspase counts, primary screen (AID 1347080;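 active = compounds whose cell count with miR-34 switched on is under 0.7 times the count with it off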). As to conditions: A549 miR-34 inducible, Hoechst nuclei count, 48 h.
For another experiment, the system named is F380Y. The experiment is described as follows: BK channel mutant inhibitors and activators – cell-based, U2OS BacMam, thallium flux, beta subunits, selectivity assay, profiling panel (AID 1259406).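 Also: initial slope of Thallos dye fluorescence rise after thallium is added; log ratio against the mean of 0.3% DMSO vehicle wells on the same plate.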 As to conditions: U2OS BacMam BK variants, at 30 µM.
The subject of the next experiment is F380Y/beta1. The description is as above. Particulars: U2OS BacMam BK variants, at 30 µM.
The test system of a further experiment is F380Y/beta2Delta. The experiment is described as above. As to conditions: U2OS BacMam BK variants, at 30 µM.
Another experiment deals with F380Y/beta4. The experiment is described as above. As to conditions: U2OS BacMam BK variants, at 30 µM.
Experiment [7] concerns the target Calcium-activated potassium channel subunit alpha-1 (Homo sapiens) + Leucine-rich repeat-containing protein 26 (Homo sapiens) (UniProt Q12791+Q2I0M4). The description is as above. As to conditions: U2OS BacMam BK variants, F380Y/Slo1WT/gamma1, at 30 µM.
A further experiment concerns R275C. The experiment is described as above. Particulars: U2OS BacMam BK variants, at 30 µM.
The test system of a further experiment is R275C/beta1. Described as above. Particulars: U2OS BacMam BK variants, at 30 µM.
The test system of a further experiment is R275C/beta2Delta. The description is as above. As to conditions: U2OS BacMam BK variants, at 30 µM.
A further experiment has as its system R275C/beta4. The description is as above. As to conditions: U2OS BacMam BK variants, at 30 µM.
The next experiment concerns R275C/Slo1WT/beta2. The experiment is described as above. As to conditions: U2OS BacMam BK variants, at 30 µM.
[8] abbreviates: measured here: relative caspase fold change +Dox/-Dox.
Setting [9] is: measured here: total cells with miR-34 induction, stronger effect = lower value.
Where [10] appears, read: measured here: total cells without miR-34 induction.

Calcium-activated potassium channel subunit alpha-1 (Homo sapiens) + Leucine-rich repeat-containing protein 26 (Homo sapiens), sequence (Q2I0M4 whole entry, looked up, one chain of several): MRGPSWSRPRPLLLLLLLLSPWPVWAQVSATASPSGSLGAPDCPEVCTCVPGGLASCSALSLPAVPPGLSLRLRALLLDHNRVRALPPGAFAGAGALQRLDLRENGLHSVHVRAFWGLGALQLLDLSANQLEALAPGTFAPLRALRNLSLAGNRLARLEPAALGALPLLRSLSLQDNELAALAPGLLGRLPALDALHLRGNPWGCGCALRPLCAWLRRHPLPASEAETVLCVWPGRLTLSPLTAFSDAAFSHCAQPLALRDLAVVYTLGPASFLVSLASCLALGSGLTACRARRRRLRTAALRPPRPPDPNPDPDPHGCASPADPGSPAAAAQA

For `CC12CCC(=O)C=C1CCC1C2CCC2(C)C(O)CCC12` (configuration not stated), the parasite load remaining in experiment [1] is 38.7% (inactive). The compound further had a viability in experiment [1] of 100%. For the same compound, the fluorescence ratio in [2] was 0.97 (inactive); in experiment [5], 1.01 (inactive). Further, the inhibition in [3] was -3.18% (inactive); in [4], -3.53% (inactive). The fold change in experiment [6] (stronger effect = lower value) was 0.96 (inactive); in experiment [6] (setting [8]), 2.43. For the same compound, the cell count came out at 9970 in experiment [6] (setting [9]) and 10400 in experiment [6] (setting [10]). Also, the log fold change Tl+ flux with F380Y was 0.0199 (inactive); in the experiment with F380Y/beta1, 0.0232 (inactive); in the experiment with F380Y/beta2Delta, 0.032 (inactive); with F380Y/beta4, -0.0491 (inactive); in experiment [7], -0.042 (inactive); in the experiment with R275C it was 0.011 (inactive). In addition, the log fold change Tl+ flux was 0.00563 (inactive) with R275C/beta1, 0.059 (inactive) in the experiment on R275C/beta2Delta, -0.00525 (inactive) in the experiment with R275C/beta4 and -0.0485 (inactive) in the experiment with R275C/Slo1WT/beta2.

As to `C[C@]12CC(=CO)C(=O)C[C@@H]1CC[C@@H]1[C@@H]2CC[C@@]2(C)[C@H]1CC[C@]2(C)O`, the parasite load remaining in [1] was 62.4% (inactive). The same compound gave a viability in experiment [1] of 66.1%. The figures for the fluorescence ratio in experiment [2] and in experiment [5] were 1.04 (inactive) and 1.01 (inactive), respectively. Besides, the results for the inhibition in [3] and in [4] were 5.15% (inactive) and 3.75% (inactive), respectively. Also, the log fold change Tl+ flux was 0.111 (active) with F380Y; 0.204 (active) in the experiment with F380Y/beta1; 0.171 (active) in the experiment with F380Y/beta2Delta; 0.113 (active) with F380Y/beta4; 0.208 (active) in [7]; 0.0626 (inactive) in the experiment on R275C. For the same compound, the log fold change Tl+ flux with R275C/beta1 is 0.301 (active); in the experiment on R275C/beta2Delta it was 0.261 (active); in the experiment on R275C/beta4 it was 0.148 (active); in the experiment with R275C/Slo1WT/beta2, 0.0227 (inactive).

Consider `Clc1ccc(CON=C(Cn2ccnc2)c2ccc(Cl)cc2Cl)c(Cl)c1`, for which the parasite load remaining in experiment [1] was 2.5% (inactive). This compound also gave a viability in [1] of 54.6%. The values for the fluorescence ratio in experiment [2] and in [5] were 0.95 (inactive) and 1 (inactive), respectively. The inhibition in experiment [3] is 13.1% (inactive); in experiment [4] it was 7.6% (inactive). For the same compound, the results for the fold change in experiment [6] (stronger effect = lower value) and in experiment [6] (setting [8]) were 1.28 (inactive) and 0.637, respectively. The figures for the cell count in [6] (setting [9]) and in experiment [6] (setting [10]) were 3280 and 2560, respectively. In addition, the log fold change Tl+ flux is -0.0332 (inactive) in the experiment on F380Y; -0.00723 (inactive) with F380Y/beta1; -0.00783 (inactive) in the experiment with F380Y/beta2Delta; -0.00465 (inactive) in the experiment with F380Y/beta4; -0.0645 (inactive) in the experiment on R275C; 0.329 (active) in the experiment on R275C/beta1. Further, the log fold change Tl+ flux in the experiment on R275C/beta2Delta is -0.0303 (inactive); in the experiment with R275C/beta4, 0.02 (inactive); in the experiment with R275C/Slo1WT/beta2, 0.0197 (inactive).

As for `C[C@]12CCC(=O)C=C1CC[C@@H]1[C@@H]2CC[C@@]2(C)[C@H]1CC[C@]2(C)O`, the parasite load remaining in [1] is 82.1% (inactive). Besides, the viability in experiment [1] was 78%. In addition, the fluorescence ratio in experiment [2] was 1.03 (inactive); in experiment [5] it was 0.97 (inactive). In addition, the results for the inhibition in experiment [3] and in experiment [4] were 0.4% (inactive) and -2.41% (inactive), respectively. Moreover, the log fold change Tl+ flux in the experiment on F380Y is -0.0714 (inactive); in the experiment on F380Y/beta1 it was 0.0212 (inactive); with F380Y/beta2Delta it was -0.0632 (inactive); in the experiment with F380Y/beta4 it was -0.105 (active); in experiment [7] it was 0.0144 (inactive); in the experiment with R275C it was -0.0155 (inactive). For the same compound, the log fold change Tl+ flux in the experiment with R275C/beta1 is 0.014 (inactive); in the experiment on R275C/beta2Delta, 0.0131 (inactive); in the experiment on R275C/beta4 it was 0.00989 (inactive); in the experiment on R275C/Slo1WT/beta2, -0.0244 (inactive).

Regarding `CC[C@@H]1C=CC=CC[C@H](C)[C@@H](O)[C@@H](C)C(=O)[C@H](C)[C@@H](O)[C@H](C)C(=O)[C@H](C)[C@@H](O)[C@H](C)C=CC(=O)O[C@H]2[C@@H](C)[C@@H](CC1)O[C@@]1(CC[C@@H](C)[C@@H](C[C@H](C)O)O1)[C@@H]2C`, the parasite load remaining in experiment [1] was 1.55% (active). In experiment [1], this compound returned a viability of 67.4%. The fluorescence ratio in experiment [2] is 1.01 (inactive); in experiment [5] it was 0.98 (inactive). For the same compound, the inhibition in experiment [3] is 4.36% (inactive); in [4], 7.6% (inactive). Moreover, the log fold change Tl+ flux is -0.509 (active) in the experiment on F380Y; -0.604 (active) with F380Y/beta1; -0.884 (active) in the experiment with F380Y/beta2Delta; -0.693 (active) in the experiment on F380Y/beta4; -0.117 (active) in [7]; -0.133 (active) with R275C. For the same compound, the log fold change Tl+ flux with R275C/beta1 is 0.0227 (inactive); in the experiment on R275C/beta2Delta, -0.0422 (inactive); with R275C/beta4, -0.0178 (inactive); with R275C/Slo1WT/beta2 it was -0.0132 (inactive).

The record behind these values is PubChem BioAssay.
